From PubChem BioAssay
hcDAF12 agonist – activates DAF-12 receptor from parasite H. contortus; 370,000 compounds, 1.4% hits; activation, % at 6.8 µM; HEK293 hcDAF-12 lit1-tk-luc reporter, luminescence; 0% DMSO, 100% Δ7-dafachronic acid;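 active means activation above the mean of all tested compounds plus 3 SD, cut at about 5.5% in these data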;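 further: 100% = response to 3 µM Δ7-dafachronic acid high control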
DAX1 inh-1 – inhibits human nuclear receptor DAX1; P51843; HEK293 Gal4-DAX1 luciferase reporter, luminescence; inhibition, % at 6.75 µM; 340,000 compounds, 0.99% hits; AID 504766;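 active means inhibition above the mean over all tested compounds plus 3 SD, cut at about 4.2% in these data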;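 further: 0% = DAX1-transfected cells with DMSO and 100% = empty-vector control cells with DMSO; inhibition shows as a rise in luminescence from relieved DAX1 repression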
Target sequence (P51843 207-470 limits assumed): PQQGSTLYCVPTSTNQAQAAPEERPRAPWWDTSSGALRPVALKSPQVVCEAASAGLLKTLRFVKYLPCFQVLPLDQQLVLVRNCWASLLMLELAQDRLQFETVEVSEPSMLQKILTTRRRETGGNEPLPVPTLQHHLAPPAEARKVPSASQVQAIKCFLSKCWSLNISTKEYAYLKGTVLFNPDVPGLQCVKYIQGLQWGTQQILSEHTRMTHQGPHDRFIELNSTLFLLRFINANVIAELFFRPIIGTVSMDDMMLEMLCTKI
DAX1 inh-2 – DAX1 (NR0B1) inhibition, primary screen. HEK293T StAR-luciferase reporter, SF-1/DAX-1 repression relief. inhibition, % at 6.8 µM. 370,000 compounds, 1.1% hits;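 active means inhibition above the mean over all tested compounds plus 3 SD, cut at about 3.6% in these data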;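 further: 0% = DAX-1 cells with DMSO and 100% = cells lacking DAX-1 with DMSO; higher inhibition means more luminescence from relief of DAX-1 repression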
Wee1 stabilizer – human Wee1 degradation inhibition, primary screen; reporter increase, % at 5 µM; P30291; 220,000 compounds, 1.2% hits; AID 1321; HeLa Luc-Wee1K328M stability, luciferase luminescence; 100% = proteasome inhibitor MG132 effect;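 active means activation above the mean of all tested compounds plus 3 SD, set per screening run, cut at about 8.8% in these data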;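 further: cells exposed to compound for 20 h before luminescence read; 0% = DMSO alone and 100% = MG132 at 30 µM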
hgDAF-12 ag – activates the H. glycines DAF-12 receptor ligand-binding domain; HEK293 GAL4-hgDAF12 UAS-luciferase reporter, agonist luminescence; normalized to butyrate control; 370,000 compounds, 1.8% hits; activation, % at 6.8 µM;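 active means activation above a cutoff set at the mean of all screened compounds plus 3 SD, cut at about 10% in these data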;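 further: 0% = DMSO wells and 100% = sodium butyrate wells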
ssDAF12 agonist – activates DAF-12 receptor from parasite S. stercoralis. HEK293 ssDAF-12/GRIP1 lit1-tk-luc reporter, luminescence; % of 3 µM dafachronic acid response. activation, % at 6.8 µM. 370,000 compounds, 1% hits. AID 652126;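 active means activation above the mean over all tested compounds plus 3 SD, cut at about 0.9% in these data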;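 further: 0% = DMSO-only wells and 100% = 3 µM delta7-dafachronic acid wells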
DAX1 inh confirm – confirmation of human DAX1 (NR0B1) inhibitors. AID 652134. inhibition, % at 6.8 µM. shares compounds with DAX1 inh-2. HEK293T StAR-promoter luciferase reporter, SF-1/DAX-1 repression. 2,400 compounds, 87% hits;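 active means inhibition above the average of every tested compound plus 3 SD, cut at about 3.8% in these data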;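 further: 0% = DAX-1 cells with DMSO and 100% = no DAX-1 control cells with DMSO; active compounds raise luminescence by relieving repression of the StAR reporter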
Target sequence (P51843 whole entry, looked up): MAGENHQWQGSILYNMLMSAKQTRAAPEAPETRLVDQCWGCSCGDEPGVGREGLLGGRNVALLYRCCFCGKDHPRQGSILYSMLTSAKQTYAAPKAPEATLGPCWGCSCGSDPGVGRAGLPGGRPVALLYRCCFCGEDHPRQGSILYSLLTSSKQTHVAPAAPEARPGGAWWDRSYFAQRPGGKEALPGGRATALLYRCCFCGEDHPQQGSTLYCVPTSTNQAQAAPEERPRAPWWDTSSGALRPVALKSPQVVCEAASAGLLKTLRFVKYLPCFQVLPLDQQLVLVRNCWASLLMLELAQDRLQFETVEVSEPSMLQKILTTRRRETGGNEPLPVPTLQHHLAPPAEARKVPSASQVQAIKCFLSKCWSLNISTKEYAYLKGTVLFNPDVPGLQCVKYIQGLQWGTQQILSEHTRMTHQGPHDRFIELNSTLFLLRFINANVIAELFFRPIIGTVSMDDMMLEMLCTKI
SF1 mutant ctr – counter-screen for DAX1 inhibitors: nonselective inhibitors with SF-1 AF2 mutant | shares compounds with DAX1 inh-2 | HEK293 StAR-luciferase, luminescence | inhibition, % at 6.8 µM | 2,400 compounds, 78% hits | AID 652136;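 active means inhibition above the mean of all tested compounds plus 3 SD, cut at about 3% in these data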;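 further: 0% = DAX-1 transfected cells with DMSO and 100% = cells without DAX-1 with DMSO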
Active calls of the source: *; . = not tested or not shown. Rows were chosen to be rich in hits. Some 4.6% of all compounds tested hit in one or more screens of this group.

SMILES | hcDAF12 agonist | DAX1 inh-1 | DAX1 inh-2 | Wee1 stabilizer | hgDAF-12 ag | ssDAF12 agonist | DAX1 inh confirm | SF1 mutant ctr
CC(=O)C1CCC2C3CC=C4CC(SC(=N)N)CCC4(C)C3CCC12C (configuration not stated) | -2.3 | -0.6 | -3.6 | . | 1.6 | -1.4 | . | .
CC(C)Oc1ccc(C(=O)Nc2nnc(SCC(=O)N3CCOCC3)s2)cc1 | 4.8 | -1.6 | 5.2* | 3.4 | 11.0* | 0.1 | 8.7* | 2.2
Cc1cc(OCCOCCNCc2ccccc2)ccc1C(C)C | -3.6 | -2.1 | -0.6 | . | -4.4 | -2.3 | . | .
CC(=O)Nc1ccc(NC(=O)CCN2C(=O)c3ccccc3C2=O)cc1 | -1.7 | -0.2 | 0.6 | . | 1.6 | -1.0 | . | .
Cc1cc(NS(=O)(=O)c2ccc(NC(=O)c3ccccc3F)cc2)no1 | 0.6 | -0.6 | 0.1 | . | -1.8 | -1.6 | . | .
CN(C)CCNC(=S)Nc1ccc(-c2nc3ccccc3[nH]2)cc1 | 4.4 | 3.4 | 5.0* | 7.5 | 12.8* | -0.1 | 12.3* | 8.7*
Cc1ccc(C2=NN(CC(=O)NCCN(C)C)C(=O)CC2)cc1 | 0.2 | -0.9 | -0.2 | . | 1.9 | -1.3 | . | .
Cc1ccc(N2CC(C(=O)Nc3nnc(SCc4ccccn4)s3)CC2=O)cc1 (configuration not stated) | -0.4 | 0.5 | -0.3 | . | -1.5 | -1.1 | . | .
O=C(Nc1ccccc1Oc1ccccc1)c1cc([N+](=O)[O-])ccc1Cl | -1.5 | -1.6 | -1.7 | 1.7 | 0.7 | -2.0 | . | .
Cc1ccc(CNC(=O)Nc2ccc(Cl)cc2)cc1 | 1.3 | 0.9 | 5.2* | . | 2.9 | -0.3 | 1.1 | 0.3
Nc1ccc(-c2nc3cc(N)ccc3s2)cc1 | 6.5* | 0.1 | 4.8* | 3.4 | 20.9* | 1.0* | 11.0* | 4.2*
Cc1ccnc(NC(=O)c2ccc(OCC3CCCO3)cc2)c1 (configuration not stated) | 4.7 | -2.1 | 6.8* | . | 9.0 | 0.1 | 4.5* | -0.1
CSc1ccccc1OCc1cc(C(=O)N(C)Cc2ccc(C)o2)no1 | 2.2 | 0.7 | 1.7 | . | 5.7 | -1.2 | . | .
CC1(C(=O)NS(=O)(=O)c2cccc(F)c2)CCN1C(=O)Cc1cccc2ccccc12 (configuration not stated) | -1.8 | . | 0.7 | . | -2.3 | -1.5 | . | .
CNc1cc(-c2ccc(OC)c(OC)c2)ncn1 | 4.5 | . | 5.3* | . | 12.3* | 0.1 | 9.5* | 4.8*
Nc1cccc2cc(-c3ccccc3)oc12 | 1.7 | 1.5 | 5.3* | . | 7.0 | 0.1 | 6.5* | 5.6*
O=C(CSc1nnc(-c2ccccn2)o1)Nc1ccccc1F | 4.7 | 1.4 | 14.2* | . | 12.4* | 0.0 | 14.6* | 6.3*
O=C(COc1ccc(Cl)cc1Br)NC(=O)NC1CCCC1 | 0.8 | 3.4 | 8.0* | . | 12.7* | -0.8 | 7.9* | 5.3*
CCOC(=O)CSc1n[nH]c(NC(=O)c2cccc(C(F)(F)F)c2)n1 | 0.5 | -0.2 | -0.2 | -0.5 | -4.3 | -0.2 | . | .
CCN1C(=O)[C@H]2[C@@H](c3ccc(C)cc3)N[C@]3(CCCN(Cc4ccc(OC)cc4)C3=O)[C@H]2C1=O | -1.1 | 0.2 | -0.3 | . | -0.4 | -0.8 | . | .
O=C(CSc1nc2[nH]c(=O)cc(O)c2s1)Nc1ccc(Br)cc1 | -0.3 | 1.0 | 8.7* | . | -0.5 | -1.1 | 0.1 | 0.2
Cc1ccc(NC(=O)C(C)N2CCN(C)CC2)cc1S(=O)(=O)N1CCOCC1 (configuration not stated) | -1.0 | 0.0 | 1.9 | . | 0.0 | -0.9 | . | .
Clc1ccc(C=NNc2ccccn2)c(Cl)c1 | 2.4 | -0.3 | -1.2 | . | 0.2 | -0.2 | . | .
COc1ccc(-c2oc3c(c2C#CC2(O)CCCCC2)C(OC)CCC3)cc1 (configuration not stated) | -2.2 | . | 5.6* | . | 2.5 | -1.2 | -1.4 | -1.3
CCn1cc(C(=O)N2CCN(c3ccc(F)cc3)CC2)c2cc(OC)c(OC)cc2c1=O | 0.1 | -1.2 | 0.1 | 8.2 | 1.7 | -1.1 | . | .
SMILES | hcDAF12 agonist | DAX1 inh-1 | DAX1 inh-2 | Wee1 stabilizer | hgDAF-12 ag | ssDAF12 agonist | DAX1 inh confirm | SF1 mutant ctr
CS(=O)(=O)N1CCCCC1c1cc(C(=O)Nc2ccccc2)no1 (configuration not stated) | 2.4 | . | 6.7* | . | 11.2* | -0.5 | 7.9* | 7.0*
Cn1c(O)c(C=NCCCCCC(=O)O)c(=O)n(C)c1=O | 0.3 | -0.5 | -0.2 | . | -3.5 | -0.5 | . | .
Cc1cc(C)c(NC(=O)Nc2ccc3c(c2)OCO3)c(C)c1 | 1.6 | 1.8 | 4.7* | . | 3.8 | 0.0 | 1.8 | 3.4*
COc1ccccc1-c1cc2nc(-c3ccccc3)cc(N3CCN(C(=O)c4ccco4)CC3)n2n1 | -5.8 | -5.3 | -8.5 | . | -17.4 | -2.1 | . | .
CCC(C)NCC(=O)Nc1ccc(-c2nc3cc(NC(=O)CNC(C)CC)ccc3o2)cc1 (configuration not stated) | 0.7 | -0.4 | -1.3 | -1.6 | 4.1 | -1.2 | . | .
Cc1cc(NC(=O)COc2ccc3ccccc3c2Br)no1 | 3.0 | 0.8 | 6.0* | . | 9.2 | -0.7 | 5.6* | 6.0*
CSc1ccccc1OCc1cc(C(=O)N2CCSCC2)no1 | 5.1 | 2.3 | 5.3* | . | 11.6* | -0.6 | 5.4* | 3.4*
Cc1ccc(C(=O)O/N=C(\N)c2ccccn2)c(Cl)c1 | -6.6 | -6.6 | -2.0 | . | -14.7 | -3.4 | . | .
COc1cccc(C=Cc2nccc3ccccc23)c1OC | 4.1 | 0.4 | 6.1* | . | 11.0* | -1.2 | 3.8* | 2.1
CCc1ccc(NC2=CC(=O)C(=O)c3ccccc32)cc1 | 0.8 | -0.8 | -0.8 | . | 5.7 | 0.3 | . | .
CCOc1cccc(C2C(C(=O)c3ccc(C)o3)=C(O)C(=O)N2c2nnc(C)s2)c1 (configuration not stated) | 0.9 | -0.2 | 6.5* | . | 1.9 | -0.8 | 6.0* | 3.8*
CCCCNc1ccc2c(c1)C1CC2CCN1C(=O)OCc1ccccc1 (configuration not stated) | 4.3 | 2.0 | 7.0* | . | 2.9 | -0.2 | 8.3* | 1.9
CC(C)=CCCC(C)c1cc(C(=O)NCCc2ccc(O)cc2)c(N)s1 (configuration not stated) | -0.9 | . | -3.2 | . | -2.2 | -1.5 | . | .
O=C(c1cc(COc2cccc3cnccc23)on1)N1CCCC(CCCO)C1 (configuration not stated) | -5.1 | -2.5 | -9.0 | . | -8.3 | -2.4 | . | .
COc1ccccc1Nc1nc(-c2sc(N)nc2C)cs1 | 2.5 | -1.3 | 0.0 | . | 0.9 | -1.1 | . | .
Cc1ccc(C)c(SCC(=O)NC(=O)NC2CCCC2)c1 | -0.7 | -0.2 | 0.4 | . | -0.3 | -1.3 | . | .
N/C(=N\OC(=O)c1ccccc1)c1ccn[nH]1 | 4.5 | 0.6 | 11.7* | . | 9.9 | 0.7 | 8.2* | 4.9*
CC(C)C1Oc2ccccc2C(=O)N(CC(=O)c2ccc3c(c2)OCCO3)C1=O (configuration not stated) | 3.4 | 3.6 | 7.6* | . | 3.5 | -0.4 | 13.6* | 8.8*
